Biological target: Pyruvate kinase PKLR (Homo sapiens) (UniProt P30613)
Experiment: Secondary Concentration-Response Assay for Activators of Human Liver Pyruvate Kinase: for Probe SAR;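 note: 0% = uninhibited enzyme wells on each plate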
Conditions: purified hPK-L, ATP production, Kinase-Glo luminescence; series mostly up to 58.3 µM; activity change, positive = activation: at the top concentration; active = well fitted curve in the direction sought with a large enough effect; inconclusive = small, poorly fitted or top-dose-only effect, or effect the other way, or another doubt; inactive = no such curve, though single readings can be large or run the other way
In short: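 Luciferase-coupled luminescence (Kinase-Glo) reports ATP made by 0.1 nM hPK-L from 0.5 mM PEP (at Km) and 0.1 mM ADP (about 10-fold below Km); pH 7.2 imidazole buffer, 1 h room temperature, in concentration-response format.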

Sequence of Pyruvate kinase PKLR (Homo sapiens) (P30613 whole entry, looked up): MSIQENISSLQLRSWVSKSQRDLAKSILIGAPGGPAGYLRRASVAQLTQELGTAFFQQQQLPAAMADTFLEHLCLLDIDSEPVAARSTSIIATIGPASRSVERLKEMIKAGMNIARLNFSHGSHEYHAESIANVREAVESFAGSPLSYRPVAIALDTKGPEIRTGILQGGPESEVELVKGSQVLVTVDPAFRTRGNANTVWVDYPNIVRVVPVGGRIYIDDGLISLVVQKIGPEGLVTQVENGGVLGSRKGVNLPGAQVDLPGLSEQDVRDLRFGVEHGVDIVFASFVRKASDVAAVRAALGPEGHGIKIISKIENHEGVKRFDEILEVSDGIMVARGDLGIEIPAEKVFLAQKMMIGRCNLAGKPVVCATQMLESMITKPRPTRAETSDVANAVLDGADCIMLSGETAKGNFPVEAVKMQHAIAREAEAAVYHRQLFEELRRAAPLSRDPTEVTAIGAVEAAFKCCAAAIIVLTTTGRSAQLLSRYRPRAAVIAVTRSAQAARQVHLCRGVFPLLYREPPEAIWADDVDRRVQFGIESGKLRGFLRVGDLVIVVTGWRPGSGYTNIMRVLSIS

Activity change, positive = activation, inactive:
Cc1ccc(NS(=O)(=O)c2cc3c(cc2-c2ccccc2)NC(=O)CO3)cc1C 12.6%, O=C1CCc2cc(S(=O)(=O)Nc3ccc(F)c(Cl)c3)ccc2N1 4.41%, Cc1ccc(NS(=O)(=O)c2ccc3c(c2)CCC(=O)N3)cc1F 11.7%, N#Cc1ccc(NS(=O)(=O)c2ccc3c(c2)CCC(=O)N3)cc1 3.86%, Cc1ccc(-c2nc3cccc(C)n3c2Nc2ccc(F)cc2)o1 4.76%, Cc1ccc(NS(=O)(=O)c2ccc3ccccc3c2)cc1C 5.46%, Cc1ccccc1NS(=O)(=O)c1ccc2c(c1)CCC(=O)N2 6.63%, O=C1CCc2cc(S(=O)(=O)Nc3cccc(Oc4ccccc4)c3)ccc2N1 2.11%, Cc1ccc(Nc2c(-c3ccc(C)s3)nc3ccccn23)cc1 3.95%, O=C1c2ccccc2C(=O)N1Cc1cccnc1 7.89%, O=S1(=O)N=C(Oc2ccc(Cl)cc2)c2ccccc21 -6.67%, O=C1c2ccccc2C(=O)N1c1ccc2ccccc2n1 -10.2%, O=C1c2ccccc2C(=O)N1c1noc2ccccc12 -6.4%, N#Cc1cccc(NS(=O)(=O)c2ccc3c(c2)CCC(=O)N3)c1 14.9%, O=C1CCc2cc(S(=O)(=O)Nc3cccc(Cl)c3)ccc2N1 3.94%
